Screens deposited in PubChem BioAssay by National Center for Advancing Translational Sciences (NCATS).
MCF10A rereplic: inducers of DNA re-replication in MCF 10A breast cells; MCF 10A DNA re-replication, Hoechst nuclear intensity, 48 h; 350,000 compounds, 2.9% hits; Potency, µM (top dose mostly 46.1 µM), for the others: top-dose activity, positive = re-replication, actives largely listed as activators; further: % of control where 0% means no effect; nearly all actives have a fitted effect of over 50% in size
VP16 counter: inhibits Gal4-VP16 luciferase reporter, ROR gamma counter-screen. Drosophila S2 Gal4-VP16 UAS-luciferase, luminescence, 20 h. Potency, µM (titrated, usually from 53.6 µM), for the others: top-dose activity, negative = inhibition, hits mostly inhibitors. 310,000 compounds, 3.5% hits;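 further: Gal4-VP16 expression switched on by copper sulfate through the metallothionein promoter; on the % scale 0 is the no-effect control and ±100 the full control effect; nearly all actives have a fitted effect of over 50% in size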
RORgamma inh: ROR gamma (mouse) transcription inhibition | P51450 | Drosophila S2 Gal4-RORgamma UAS-luciferase reporter, 20 h | Potency, µM (top dose mostly 53.6 µM), for the others: at the highest dose activity change, negative = inhibition, hits mostly inhibitors | 310,000 compounds, 5.4% hits; further: on the % scale 0 is the no-effect control and ±100 the full control effect; nearly all actives have a fitted effect of over 60% in size
Target sequence (P51450 whole entry, looked up, the tested form may be a part): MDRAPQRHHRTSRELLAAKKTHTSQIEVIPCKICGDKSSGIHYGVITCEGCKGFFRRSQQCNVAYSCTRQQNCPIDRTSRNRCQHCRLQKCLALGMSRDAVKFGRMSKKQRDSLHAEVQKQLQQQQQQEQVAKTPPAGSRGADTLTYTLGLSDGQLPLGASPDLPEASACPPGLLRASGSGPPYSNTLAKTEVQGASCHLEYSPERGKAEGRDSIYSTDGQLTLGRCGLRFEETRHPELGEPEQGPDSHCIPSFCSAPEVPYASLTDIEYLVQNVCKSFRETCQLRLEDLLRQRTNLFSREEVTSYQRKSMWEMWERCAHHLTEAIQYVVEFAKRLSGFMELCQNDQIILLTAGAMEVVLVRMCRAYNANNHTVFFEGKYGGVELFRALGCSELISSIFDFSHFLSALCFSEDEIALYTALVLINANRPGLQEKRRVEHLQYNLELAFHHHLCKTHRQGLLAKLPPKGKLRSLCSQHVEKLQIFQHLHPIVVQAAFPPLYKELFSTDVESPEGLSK
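A Gal4/UAS one-hybrid system in insect cells: metallothionein-promoter Gal4–ROR gamma fusion plus Photinus luciferase reporter. Copper sulfate 700 uM final, 20 hr ambient incubation, luminescent detection after 10 min with reagent.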
SW480 rereplic: inducers of DNA re-replication in SW480 colon cancer cells. SW480 DNA re-replication, Hoechst DNA content imaging, 48 h. Potency, µM (top dose mostly 46.1 µM), for the others: at the top dose re-replication activation, most hits filed as activators. 340,000 compounds, 1.8% hits; further: % of control where 0% means no effect; nearly all actives have a fitted effect of over 55% in size
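Image-based read-out: total Hoechst fluorescence of nuclei (405 nm excitation, 500-530 nm emission), with hits raising the fraction of high-intensity nuclei. SW480 colon cells incubated 48 hr with compounds at 37 C.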
ELG1 DNA repair: inhibitors of ELG1-dependent DNA repair in HEK293T cells | HEK293T ELG1-luciferase reporter, luminescence, 16 h; DNA damage induced by 5-fluorouridine | Potency, µM (highest dose often 46.1 µM), inactives show at the highest dose activity change, negative = inhibition, usual class: inhibitors | 330,000 compounds, 2.3% hits | AID 504467; further: on the % scale 0 is the no-effect control and ±100 the full control effect; nearly all actives have a fitted effect of over 55% in size
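Quantitative HTS, concentration-response format. 2,000 cells/well co-treated with 5-fluorouridine and compound, 16 hr in 5% CO2 at 37 °C; ONE-Glo luminescence read after 30 min.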
* = called active by the depositor; ? = inconclusive; / = not tested or not shown; [ ] = dose if it differs, or a comment. Hits are enriched below; roughly 10% of the tested compounds scored in any of these assays. The call rests on the fitted dose curve; in most records, active means well fitted curve in the direction sought with a large enough effect; inconclusive means small, poorly fitted or top-dose-only effect, or another doubt; inactive means no such curve, though single readings can be large; an effect the other way counts as inactive or inconclusive. Potency means the concentration at half of the fitted maximal effect.

SMILES	MCF10A rereplic	VP16 counter	RORgamma inh	SW480 rereplic	ELG1 DNA repair
Cc1cc(C)n(C(C[N+](=O)[O-])c2ccc(Cl)cc2)n1 (centres undefined)	14.6µM*	-0.9%	16.0%	?	12.9%
O=C(N/N=C/C=C/c1ccccc1[N+](=O)[O-])c1cccs1	?	?	?	-8.3%	-10.6%
COCc1cc(C)nc2sc(C(=O)Nc3ccccc3F)c(N)c12	6.51µM*	17.8%	42.9%[1.91 µM]	11.6µM*	-4.2%
COc1cc(/C=C(/C#N)c2nc3ccccc3[nH]2)ccc1OCC(=O)Nc1ccccc1C	18.4µM*	-8.6%	?	26.6%	5.6%
OCCN1CCN(C2CCC(c3ccc(F)cc3)c3ccc(F)cc32)CC1 (centres undefined)	20.6µM*	/	/	?	/
c1csc(CCNc2ncnc3sc4c(c23)CCC4)c1	5.2%	11.2µM*	-42.6%	14.3%	?
COc1cc(CNCc2ccccn2)ccc1OCc1cccc(Cl)c1	13µM*	?	3.98µM*	?	4.6%
CC(=O)C1=NN(c2ccccc2)C2(S1)S/C(=C\c1ccccc1)C(=O)N2c1ccccc1 (centres undefined)	?	4.5%	13.4%	5.17µM*	-4.8%
CCOC(OCC)c1cc2ccccc2cn1	-0.1%	/	/	2.3%	?
Oc1c(CN2CCN(c3ccccn3)CC2)cc(Cl)c2cccnc12	?	?	0.447µM*	7.31µM*	?
C[N+]1(CC(O)COCC2COc3ccccc3O2)CCOCC1 (centres undefined)	?	-2.4%	9.0%	?	-7.2%
COc1ccc(CNC(=O)c2nccnc2CO)cc1	-0.1%	7.0%	-7.5%	-3.5%	3.8%
CCCNC(=S)Nc1ccc(S(N)(=O)=O)cc1	3.7%	-6.3%	1.8%	-4.1%	-1.9%
CCCc1nc2ccccc2n1CCOc1ccccc1	?	-6.1%	0.5%	3.5%	-0.9%
C#C[C@@]1(O)CCC2C3CCc4cc(O)ccc4C3CC[C@@]21C (some centres undefined)	/	0.3%	-0.5%	/	/
O=c1[nH]c(C2CCN(S(=O)(=O)c3ccccc3F)CC2)nc2c1nnn2Cc1ccc2c(c1)OCCO2	13.6%	3.0%	24.2%	2.0%	-9.1%
CCc1ccc(-c2cc(C(=O)Nn3cnnc3)c3ccccc3n2)cc1	2.4%	0.631µM*	0.891µM*	-0.2%	?
CCCCN(C(=O)c1[nH]c(C)c(C(C)=O)c1C)c1c(N)n(CCCC)c(=O)[nH]c1=O	-5.4%	/	/	-6.0%	1.3%
C=CS(=O)(=O)c1c2cc(OC)ccc2nc2ccc(OC)cc12	?	/	/	20.6µM*	/
Cc1[nH]c2ccc(C(=O)Nc3ccncc3)cc2c1C	12.1%	0.0%	17.0%	19.6%	11.6µM*
CN(C)c1ccc(/C=C/C(=O)c2ccc(O)cc2)cc1	?	/	/	18.4µM*	/
CC1CN(S(=O)(=O)c2ccc(C(=O)Nc3nnc(-c4ccc5c(c4)CCCC5)o3)cc2)CC(C)O1 (centres undefined)	2.1%	0.891µM*	0.112µM*	10.0%	2.59µM*
CCC1S/C(=N/N=C/c2ccco2)N(Cc2ccccc2C)C1=O (centres undefined)	?	-2.4%	18.5%	21.7%	?
CC(C)C[C@H](NC(=O)c1nc[nH]c1C(=O)N1CCN(c2ccccc2)CC1)C(=O)OC(C)(C)C	-16.3%	?	12.6µM*	13.6%	20.6%
CCN(CC)S(=O)(=O)c1cc(NC(=O)CNc2cccc(S(=O)(=O)N3CCCC3)c2)ccc1C	26.1%	/	/	-1.6%	?
SMILES	MCF10A rereplic	VP16 counter	RORgamma inh	SW480 rereplic	ELG1 DNA repair
CN(C)C(=S)Nc1cccc(F)c1	-0.9%	2.0%	17.4%	11.0%	1.7%
COc1cc(/C=C(\C#N)c2nc3ccccc3s2)ccc1OCC(=O)Nc1ccccc1	6.51µM*	-20.2%	0.126µM*	?	4.0%
CCn1c2ccccc2c2n[nH]c(=S)nc21	-1.8%	8.91µM*	3.98µM*	-34.3%	0.1%
CCCCN(C(=O)C1CC(=O)N(c2ccc(CC)cc2)C1)c1c(N)n(CCC)c(=O)[nH]c1=O (centres undefined)	8.1%	/	/	3.4%	2.7%
Cc1cc(C(=O)OCC(=O)N2CCCCCC2)ccc1[N+](=O)[O-]	2.3%	/	/	-2.6%	0.0%
O=C1OC(Nc2cc(Br)cc3cccnc23)c2ccccc21 (centres undefined)	11.1%	11.2µM*	?	18.7%	17.2%
CCOc1ccccc1NC(=O)Cn1nnc(C(=O)NCc2ccc3c(c2)OCO3)c1N	4.61µM*	2.6%	-1.4%	?	?
COc1ccc(N2C(=O)CC(N(C)CCc3ccc(OC)c(OC)c3)C2=O)cc1 (centres undefined)	-8.1%	-16.2%	7.3%	-0.2%	0.8%
C=CCNC(=S)Nc1cccc(NC(=S)NCC=C)c1	6.0%	?	7.94µM*	-5.2%	-4.9%
COc1ccc(-n2nc(C(=O)NCC(=O)NCCc3ccc(OC)c(OC)c3)c3ccccc3c2=O)cc1Cl	?	-8.7%	9.4%	19.8%	6.51µM*
COc1ccc(C(=O)COC(=O)c2cc(S(=O)(=O)N3CCCCC3)ccc2N2CCOCC2)c(OC)c1	-3.0%	/	/	0.7%	?
C[C@H]1CC[C@@]2(O[C@H](CCO)C[C@H](O)[C@H]2O)O1	-0.4%	/	/	1.2%	/
C#C[C@]1(O)CC[C@@H]2[C@H]3CCC4=CCCC[C@@H]4[C@@H]3CC[C@@]21C	10.1µM*	-10.5%[17 µM]	0.9%[2.98 µM]	1.6%[20.6 µM]	/
Nc1ccccc1Nc1cc(-c2ccccc2)[nH]n1	?	1.2%	11.6%	8.3%	?
CC(=O)Nc1cc(C(=O)N2CCc3ccccc3C2)ccc1Sc1ccc(F)cc1	?	-1.1%	19.6%	6.4%	-1.0%
N=C(N)c1ccc(/C=C/c2ccc(C(=N)N)cc2O)cc1	25.3%	2.0%	1.6%	-2.5%	-1.8%
O=C(CCSc1ccccc1)Nc1nccs1	18.0%	15.5%	1.3%	-4.2%	?
Cc1ccc(-c2ccc(=O)n(CC(=O)NCCN(CC(C)C)CC(C)C)n2)cc1	-1.1%	-1.3%	6.2%	-3.5%	3.4%
O=C(O)c1ccc2c3c(ncnc13)-c1ccccc1C2=O	2.31µM*	-18.1%	?	?	?
CCC(C)(C(=O)NC1CCCC1)N(C)C(=O)c1ccccn1 (centres undefined)	-2.3%	-0.3%[10 µM]	-8.6%	9.0%	-0.7%
Cc1ccccc1C(=O)NC(=S)Nc1sc2c(c1C#N)CCC(C)C2 (centres undefined)	16.3%	?	7.94µM*	-3.7%	?
COc1ccc(-n2c(N)c(C(=O)NCc3ccco3)c3nc4ccccc4nc32)cc1OC	16.4µM*	-8.8%	6.6%	18.4µM*	6.51µM*
COC(=O)C1CN(C(=O)C(C)Oc2ccccc2Cl)c2ccccc2O1 (centres undefined)	-0.9%	10.2%	13.2%	-3.4%	7.5%
